The results in this text go back to PubChem BioAssay (EPA / NIEHS).

The structures appear in SMILES notation. Calls of active or inactive are those of the source. How the source made its calls: active means hit-call score of the fitted dose curve at least 0.9, where 1 is the maximum; inactive means score below 0.9.

What is called AC50 is the concentration at which the activity in the assay is half-maximal.

Read-out in the assay: Interleukin 17A (IL17A), IL17A (gene 3605)
The assay can be described thus: BSK_BT_xIL17A: BioMAP Diversity Plus: BT Assay for Interleukin 17A (IL17A) Biomarker Activity (AID 2284229). Conditions: primary human B cells with PBMC. The method, then: BSK_BT is a cell-based, multiplexed-readout assay that uses B cell and peripheral blood mononuclear cells, a human vascular primary cell co-culture, with measurements taken at 24 hours after chemical dosing in a microplate: 96-well plate.BSK_BT_xIL17A is an assay component measured in the BSK_BT assay. It measures secreted IL-17A related to regulation of gene expression using LumineX xMAP technology.Data from the assay component BSK_BT_xIL17A was analyzed at the endpoint, BSK_BT_xIL17A, in the positive analysis fitting direction relative to DMSO as the negative control and baseline of activity. Using a type of cytokine quantitation reporter, gain or loss-of-signal activity can be used to understand protein changes. To generalize the intended target to other relatable targets, this assay endpoint is annotated to the 'cytokine' intended target family, where the subfamily is 'interleukins'.
The levels of cell surface (or secreted, indicated by the prefix "s") biomarker endpoints were measured by ELISA. Overt cytotoxicity to cells in confluent adherent cultures (all systems other than the BT system) was assessed by measuring total protein levels using sulforhodamine B (SRB) staining in parallel cultures at the time of biomarker measurements, indicated as SRB endpoints. For proliferation assays for adherent cell types, individual cell types are cultured at sub-confluence and relative cell numbers quantified by SRB staining at time points optimized for each system (48 h: 3C and CASM3C systems; 72 h: BT and HDF3CGF systems; 96 h: SAg system). SRB was performed by staining cells with 0.1% SRB after fixation with 10% TCA and reading wells at 560 nm.Viability and proliferation of PBMC (T cells) was quantified by Alamar Blue reduction for the SAg and BT systems. For PBMC viability (referred to as PBMC Cytotoxicity within the assay endpoint names), cells were plated (75,000/well in a 96-well plate) and then chemical samples added for 1 h before addition of activators, SEB and TSST-1 (20 ng/mL final concentration each). Cells were incubated for 90 h. Then, Alamar Blue (20 uL/well) (Invitrogen, Cat DAL1100) was added for 6 h, and the plates were read with a fluorescence microplate reader at 546/580 nm (excitation/emission). For PBMC proliferation, cells were plated and activated as above but incubated for only 16 h prior to addition of Alamar Blue. Plates were read after 6 h.
Turning to `O=C(O)C(F)(F)C(F)(F)C(F)(F)C(F)(F)C(F)(F)C(F)(F)C(F)(F)C(F)(F)C(F)(F)C(F)(F)F`, the result was inactive. For `CCOP(=S)(OCC)Oc1ccc(S(C)=O)cc1` (stereo unspecified), the outcome was inactive. On to `Nc1ccc(-c2ccc(N)c(Cl)c2)cc1Cl`, for which the half-maximal activity concentration (AC50) is 12.8 µM (active).

On to `CC(C)c1ccc(CO)cc1`, for which the outcome was inactive.

With `CC1(C)Cc2cccc(O)c2O1`, the outcome was inactive. Regarding `CCOC(=O)/C=C(C)/C=C/C[C@@H](C)CCCC(C)C`, the AC50 was 20 µM (active).

As for `CCCCC(CC)CO[N+](=O)[O-]` (stereo unspecified), the outcome was inactive. On to `Oc1ccc(-c2ccccc2)cc1`, for which the result was inactive.

On to `COP(=S)(OC)Oc1c(Cl)cc(C)cc1Cl`, for which the AC50 is 10.7 µM (active). With `CCSC(C)CC1CC(=O)C(C(CC)=NOC/C=C/Cl)=C(O)C1` (stereo unspecified), the result was inactive. In the case of `COC(=O)c1sccc1S(=O)(=O)NC(=O)Nc1nc(C)nc(OC)n1`, the result was inactive. For the compound `COC[C@H](C)N(C(=O)CCl)c1c(C)csc1C`, the result was inactive. In the case of `NC(=S)Nc1ccccc1`, the result was inactive. Consider `COP(=S)(OC)Oc1ccc(S(=O)(=O)N(C)C)cc1`, for which the outcome was inactive. On to `COP(=S)(OC)Oc1ccc(Sc2ccc(OP(=S)(OC)OC)cc2)cc1`, for which the outcome was inactive. As for `CCOP(=S)(OCC)SCCS(=O)(=O)CC`, the outcome was inactive. For the compound `CCNc1nc(NC(C)(C)C)nc(SC)n1`, the outcome was inactive.

In the case of `ClC(Cl)=C(Cl)C(Cl)=C(Cl)Cl`, the result was inactive.

With `Nc1ncc([N+](=O)[O-])s1`, the outcome was inactive. For `O=C(OC1CCCCC1)c1ccccc1C(=O)OC1CCCCC1`, the AC50 is 20.9 µM (active). For the compound `BrCCBr`, the outcome was inactive. For the compound `CC(=O)C(Cl)C(=O)N(C)C` (stereo unspecified), the result was inactive.

On to `CC(C)CCCCCCOC(=O)c1ccccc1C(=O)OCCCCCCC(C)C`, for which the outcome was inactive.

For `COc1cc(OC)nc(NC(=O)NS(=O)(=O)c2ncccc2C(=O)N(C)C)n1`, the result was inactive. Consider `OCc1ccco1`, for which the result was inactive.

`O=C(O)CCC(F)(C(F)(F)F)C(F)(F)F`: the result was inactive. For `O=[N+]([O-])c1ccc2c3c(cccc13)CC2`, the result was inactive. Turning to `O=S(=O)(c1ccc(Cl)cc1)c1ccc(Cl)cc1`, the result was inactive.

Turning to `C(=NC1CCCCC1)=NC1CCCCC1`, the AC50 was 6.39 µM (active). In the case of `COP(=S)(OC)Oc1cc(Cl)c(Cl)cc1Cl`, the outcome was inactive.

Regarding `Oc1c(I)cc(I)cc1I`, the outcome was inactive. On the same count and under the same terms, as for `CCCCCCCCC(=O)NCc1ccc(O)c(OC)c1`, the entry is “inactive”.

`O=C(O)C(F)(F)C(F)(F)C(F)(F)C(F)(F)C(F)(F)C(F)(F)F`: the result was inactive. Take `Nc1cccc2ccccc12`: the result was inactive.

With `O=Cc1cccc(Oc2ccccc2)c1`, the result was inactive.

For `ClC1=C(Cl)[C@]2(Cl)[C@H]3[C@H]([C@H]4C=C[C@H]3C4)[C@@]1(Cl)C2(Cl)Cl`, the AC50 was 24.4 µM (active).
